An excerpt weighted towards active compounds, which were near 21% of everything screened.
Cycloheximide cs – Cycloheximide Counterscreen for Small Molecule Inhibitors of Shiga Toxin; actives 12% (n = 300,000); cell reporter, cycloheximide protein synthesis inhibition counterscreen; max response, %; in the data active means max response mostly above about 13%, no sharp cut-off; inactive means mostly below about 14%; further: read at 38.3 µM for the half of the compounds with a filed dose; 0% is about no effect
SARS PLpro yeast – qHTS of Yeast-based Assay for SARS-CoV PLP. AID 485353, 2010. S. cerevisiae expressing SARS-CoV PLpro, growth rescue. actives 0.19% (n = 330,000). Potency, µM (series often up to 32.9 µM), without a hit: at the top dose activity, positive = growth rescue, usual class: activators; calls by dose curve; further: potency means the concentration at half of the fitted maximal effect; 0% is about no effect; nearly all actives have a fitted effect of over 55% in size
NS1 function inh – qHTS Assay for Inhibitors of Influenza NS1 Protein Function. Potency, µM (top dose mostly 46.1 µM), for the others: at the highest dose activity, positive = more growth. AID 2326, 2010. actives 0.4% (n = 270,000); calls by dose curve; further: potency means the concentration at half of the fitted maximal effect; actives are rising curves; nearly all actives have a fitted effect of over 50% in size
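Growth recovery, yeast-based: influenza A NS1 expressed in S. cerevisiae causes slow growth, and suppressors are detected by OD600. The parent strain without NS1 is used as positive control.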
Pf growth 96h – Primary qHTS for delayed death inhibitors of the malarial parasite plastid, 96 hour incubation. P. falciparum luciferase reporter growth, 96 h. Potency, µM (top dose mostly 28.7 µM), without a hit: top-dose activity change, negative = inhibition, actives largely listed as inhibitors. actives 6.9% (n = 320,000). AID 504834, 2011; further: potency means the concentration at half of the fitted maximal effect; on the % scale 0 is the no-effect control and ±100 the full control effect
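P. falciparum expressing integrated firefly luciferase, in erythrocytes at 2% hematocrit, 0.05% parasitemia, incubated with compounds 96 h at 37 C, 5% CO2. Growth inhibition read as loss of luminescence; two-generation exposure targets delayed-death apicoplast inhibitors.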
Pf growth 48h – Primary qHTS for delayed death inhibitors of the malarial parasite plastid, 48 hour incubation. P. falciparum luciferase growth in erythrocytes, 48 h. Potency, µM (highest dose often 28.7 µM), without a hit: at the top dose activity change, negative = inhibition, hits mostly inhibitors. actives 5.9% (n = 310,000). AID 504832, 2011; further: potency means the concentration at half of the fitted maximal effect; on the % scale 0 is the no-effect control and ±100 the full control effect
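Parasite viability was followed by luminescence of a genomically integrated firefly luciferase. Cultures held 0.1% parasitemia at 2% hematocrit (final), incubated under 5% CO2 at 37 C.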
Shiga toxin inh – A qHTS for Small Molecule Inhibitors of Shiga Toxin | AID 2315, 2010 | Vero cells, Shiga toxin protein synthesis inhibition reporter | actives 9.2% (n = 290,000) | inhibition, % at 38.7 µM; in the data active means inhibition mostly above about 28%, no sharp cut-off; inactive means mostly below about 43%; further: 0% is about no effect
Starred values were filed as active, the others as inactive; i = inactive; ? = inconclusive; . = not tested or not shown; ! = not confirmed by another sample; [ ] = remark or other dose. Unless noted, the call rests on the fitted dose curve; in most records, active means well fitted inhibition curve with a large enough effect; inconclusive means small, poorly fitted or top-dose-only effect, or another doubt; inactive means no such curve, though single readings can be large or run the other way.

SMILES | Cycloheximide cs | SARS PLpro yeast | NS1 function inh | Pf growth 96h | Pf growth 48h | Shiga toxin inh
COc1cccc(NC(=O)c2cccc(S(=O)(=O)N3CCN(Cc4ccccc4)CC3)c2)c1 | . | -13% | . | 7.4µM* | ? | .
CCN(CC)C(=O)COc1ccc(/C(C)=N/NC(=O)c2ccccc2O)cc1 | 28* | 17% | -8% | -9% | 10% | 46
O=C(COc1ccc(Br)cc1)NCCCNC(=O)c1ccncc1 | -4 | 13% | 2% | ? | ? | -16
CC(=O)Nc1ccc(S(=O)(=O)N2CCN(Cc3cccc([N+](=O)[O-])c3)CC2)cc1 | -7 | -1% | -10% | 1.7µM* | -5% | -15
CC(/C=N\NC(=O)c1ccc(C)nc1)=C\c1ccccc1 | 12 | 5% | 3% | ? | ? | 39
Cc1ccc(NC(=O)CCn2nc(C)cc2C)c(C)c1 | 8 | ? | 0% | 12µM* | 0% | -16
COC(=O)/C(=C/c1ccccc1)NC(=O)c1ccco1 | -3 | 8% | 5% | -3% | -2% | -3
NC(=O)c1ncc(C(F)(F)F)cc1Oc1ccc(C(F)(F)F)cc1 | -6 | 15% | 17% | . | 15% | -17
COCCNc1nc(N2CCCCC2)c2cnn(C)c2n1 | -1 | -9% | 2% | 4% | 9% | 14
Cc1ncoc1C(=O)Nc1ccccc1C(N)=O | 9 | -6% | -4% | ? | 25% | -2
CCOc1ccc(CCNC(=O)COC(=O)c2cc(=O)[nH]c3ccccc23)cc1OCC | . | 12% | . | 7% | 0% | .
O=C(CNC(=O)C12CC3CC(CC(C3)C1)C2)N1CCN(S(=O)(=O)/C=C/c2ccccc2)CC1 | -4 | 25% | 4% | 9.3µM* | ? | -26
CCOC(=O)C1(CC2CC2)CCN(C(=O)c2cc(OC)nc3ccccc23)CC1 | 31* | 1% | -4% | 0% | ? | 88*
COc1ccc(-c2cn[nH]c2-c2ccc(OC)cc2O)cc1 | 16 | -6% | -34% | 12µM* | 9.3µM* | -4
Cc1c(C#N)c(NC(=O)CCl)n(Cc2ccc(F)cc2)c1C | 36 | 2% | . | ? | ? | 3
O=C(c1cccc(S(=O)(=O)N2CCCc3ccccc32)c1)N1CCN(c2ccccc2)CC1 | . | -6% | . | . | . | .
NC(=O)c1c(NC(=O)c2ccc(N3C(=O)CCC3=O)cc2)sc2c1CCCC2 | . | -1% | . | ? | -12% | .
CC(C)(C)C1c2[nH]c3ccccc3c2CCN1CCCn1cccn1 (configuration not stated) | -4 | 1% | 3% | 5.9µM* | ? | -4
Cn1ncc2c(=O)n(/N=C/c3ccccc3)cnc21 | 5 | 10% | 5% | 1% | 9% | 2
CCn1cc(Br)c(-c2nc3ccccc3c(=O)n2N)n1 | 27* | . | -20% | 25% | 50% | 75*
COc1ccccc1N1CCN(/N=C/c2cccc(Cl)c2)CC1 | 38* | 7% | -13% | ? | 110% | 151*
Cc1ccc(-c2noc(CSc3nnc(-c4ccncc4)n3-c3ccc(C)cc3)n2)cc1 | 0 | -5% | -36% | 12µM* | ? | -13
CCOC(=O)c1c(C)nc(C(Cl)(Cl)Cl)nc1N | 18* | 0% | -9% | 140% | 13µM* | 56*
COc1ccc([C@]23Cc4cc(C#N)ccc4C(O2)C2=C(CC4(CCCCC4)OC2=O)O3)cc1 | -2 | -2%[6.58 µM] | ? | 0.76µM* | ? | i
CSCC[C@H](NC(=O)[C@H](CC(C)C)NC(=O)CNC(=O)[C@H](Cc1ccc(O)cc1)NC(=O)[C@H](Cc1ccccc1)NC(=O)[C@H](CCC(N)=O)NC(=O)[C@H](CCC(N)=O)NC(=O)[C@@H]1CCCN1C(=O)[C@H](CCCCN)NC(=O)[C@@H]1CCCN1C(=O)[C@@H](N)CCCN=C(N)N)C(N)=O | -2 | . | . | . | . | -6
SMILES | Cycloheximide cs | SARS PLpro yeast | NS1 function inh | Pf growth 96h | Pf growth 48h | Shiga toxin inh
O=C(CSc1nc(-c2cccs2)cc(C(F)(F)F)n1)Nc1cc(OCC(F)(F)C(F)F)cc([N+](=O)[O-])c1 | -4 | 12% | 4% | ? | ? | -11
CCOc1ccc(C(=O)NCC(=O)OCc2ccc(F)cc2Cl)cc1 | -4 | -13% | -15% | -10% | 3% | -7
Cc1ccc(S(=O)(=O)N2CC(O)CC2C(=O)OCC(=O)c2ccccc2Cl)cc1C (configuration not stated) | -3 | -12% | -2% | 52% | 32% | -14
CN(Cc1cccs1)C(=O)c1cc(S(=O)(=O)N2CCOCC2)ccc1N1CCCC1 | . | -1% | . | 12% | -7% | .
CCn1cc(Cl)c(C(=O)Nc2nccs2)n1 | 33* | 3% | -4% | 81% | 76% | 32*
COc1ccc(C2c3c(-c4cc(Cl)c(C)cc4O)n[nH]c3C(=O)N2Cc2cccnc2)cc1OC (configuration not stated) | -2 | 1% | -62% | -10% | 3.3µM* | -26
C=CCN(CC=C)C(=S)NC(=O)/C=C/c1ccc(C)cc1 | 5 | ? | 14% | ? | -19% | 9
CC1(C)CC(=O)c2sc(NC(=O)c3ccccc3)nc2C1 | 33* | 1% | -2% | -4% | 11% | 75*
COc1ccc(NC(=O)N2CCCCC2)cc1 | 26* | -6% | 12% | -23% | 36% | 29
Cc1cccc(NC(=S)N/N=C/c2ccc(Cl)c([N+](=O)[O-])c2)c1 | -1 | -3% | 8% | 0% | 15% | -11
COc1cccc(/C(C)=N/NC(=O)c2ccc(N(C)C)cc2)c1 | 33* | -2% | 24% | 44% | 27% | 69*
O=c1oc(-c2ccc([N+](=O)[O-])cc2)nc2ccccc12 | 4 | 0% | . | ? | ? | -10
Cc1cccc(C)c1NC(=O)C[N+](C)(C)CC(O)COc1cccc2ccccc12 (configuration not stated) | -1 | -1% | 1% | 19% | ? | -6
Cc1cccc(N/C=C/C(=O)c2cccs2)c1C | 49* | -22% | -10% | 4.7µM* | 168% | 74*
CC1CCCN(CCCOc2ccc(Cl)cc2Br)C1 (configuration not stated) | 37* | -15% | -30% | 3% | ? | 103*
Cc1ccc(SCCN2CCN(CC(C)C)CCC2=O)cc1 | 31*! | 5% | -9% | 45% | 7% | 84*
Cc1cc(C)c(NC(=O)C2CCCN2C(=O)NC2CCCCC2)c(C)c1 (configuration not stated) | -5 | 16% | 18% | 24% | -23% | -5
Cc1ccc(C(=O)NC2CCC(C)CC2)s1 (configuration not stated) | . | 5% | . | 108% | 5% | .
c1ccc(C2CCCN(Cc3nc(CC4CC4)no3)CC2)cc1 (configuration not stated) | 16* | -1% | -1% | 27% | ? | 53*
Cc1cc(OCCNCCO)cc(C)c1Cl | 1 | 3% | -16% | 2% | -21% | -11
COCc1cc(=O)[nH]c(Nc2nc(C)c3cc(OC)ccc3n2)n1 | 6 | 4% | 0% | 87% | . | -3
CN(C)C(C)(C)C#CCC(c1ccccc1)c1ccccc1 | -1 | -1% | -30% | ? | 9.3µM* | -7
NS(=O)(=O)c1cc(C(=O)OCC(=O)c2ccc3c(c2)OCCO3)ccc1Cl | 40* | 0% | 9% | -41% | -11% | 59*

High-throughput results from PubChem.
